system: EfPiwi piRISC loaded with L1MC piRNA (26 nt); assay: pre-steady-state target cleavage rate (min^-1); auxiliary factor: none (no Gtsf1); guide: L1MC piRNA 5'p-UAACUAAAUACUAUGCAAGCUGUAGG; MIWI and MILI are mouse PIWI proteins and EfPiwi is from a freshwater sponge; tags in brackets are library labels; higher = faster piRNA-guided slicing of the target
Method in brief: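 Cleave-'n-Seq reactions paired 0.1 nM transcribed, DNA-blocked target RNA library with 1 nM active affinity-purified piRISC holding one synthetic guide, plus or minus 500 nM GTSF1 partner protein, in HEPES–potassium acetate buffer at 33 °C for 0–8 or 0–960 min. After sequencing of uncleaved targets and normalisation to depth and weakly complementary targets, the pre-steady-state cleavage rate was taken from a burst-and-steady-state fit. Three trials were pooled, and k3 was capped at 0.0001 min^-1.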

pre-steady-state target cleavage rate, < 0.0001:
UCCUGGAUGUCGAUGCAUAGAAAUUAGUUA, UCCUGGAUGUCGAACGAUAGUAUUUAGUUU [g2:g14:cont:t1U], UCCUGCUACAGCUUCGUUAGUAUUUUCAAA, UCCUGGAUGUCGAACGUAAGUAUUUAGUCA, UCCUGGAUGUCGAACGUAUGUAUUUAUUA, UCCUGGAUGUCGUUGCAUAGAUUUAGUUA, UCCUGGAUGUCGAACGUAUGUGAUUUAGUUA, UCCUGGAUGUCGAACGUAAGUAUUUAUUA, UCCUGGAUGUCCUUGCAAAGUAAUUAGUUA, UCCUGCUACAGCUUGCAAUCAUAAAUCAAA [g14:g25:cont:t1A], UCCUGGAUGUCGAACGAUAGUAUUUAGAAA [g4:g14:cont:t1A], UCCUGGAUGUCCUUGCAUAAGUAUUUAGUUA, UCCUGGAUGUCGAACCAUUGUAUUUAGUUA, UCCUGGAUGUCGAACGUUAAUAUUUAGUUA, UCCUGGAUGUCGAACGUAUCUAUUUAUUUA, UCCUGGAUGUCGUUGCAUAGUAUAUAGAUA, UCCUGGAUGUCGAACCAUUCAAUUUAGUUA, UCCUGGAACAGCUUCCAUAGUAUUAAGUUA, UCCUGGAUGUCGAUGCAUUGUAUUAAGUUA, UCCUGGAUGUCGAAGCAUACUAAUUAGUUA, UCCUGGAUGUCGAUGCAUUGAAUUUAGUUA, UCCUGGAUGUCGAAGCAUAGUAUUUAGCUA, UCCUGGAUGUCGAUGCAAGUAUUUAGUUA

From the supplement of paper PMC10338343
